# Laboratory results: PubChem BioAssay (NCI)
# About 83,000 compounds went through this panel and 20% of them were active in at least one assay; those are over-represented in the sample as a whole.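 Activity criterion: percent growth below 10, measured after cells in 96-well plates were exposed to a single compound concentration for 48 hours.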 Unmarked numbers belong to inactive results. Active and inactive are the calls of the source.
# Key:
# Assay in all cases: NCI-60 one-dose screen, 48 h (100 = growth as untreated, 0 = no growth, -100 = all killed)
# Settings in all cases: 10 µM unless noted
# [1] = system: SK-MEL-2 melanoma
# [2] = system: EKVX NSCLC
# [3] = system: SN12C renal
# [4] = system: UO-31 renal
# [5] = system: TK-10 renal
# [6] = system: ACHN renal
# [7] = system: CAKI-1 renal
# [8] = system: A498 renal
# [9] = system: CCRF-CEM leukemia
# [10] = system: MOLT-4 leukemia
# [11] = system: SR leukemia
# [12] = system: RPMI-8226 leukemia
# [13] = system: OVCAR-8 ovarian
# [14] = system: OVCAR-5 ovarian
# [15] = system: OVCAR-4 ovarian
# [16] = system: SK-OV-3 ovarian
# [17] = system: IGROV1 ovarian
# [18] = system: OVCAR-3 ovarian
# [19] = system: HS 578T breast
# [20] = system: NCI/ADR-RES ovarian
Structure (SMILES),growth [1],growth [2],growth [3],growth [4],growth [5],growth [6],growth [7],growth [8],growth [9],growth [10],growth [11],growth [12],growth [13],growth [14],growth [15],growth [16],growth [17],growth [18],growth [19],growth [20]
COc1cc(C(=O)c2cc(C(C)=O)c3ccc(C)cn23)cc(OC)c1OC,37.5%,46.5%,42.4%,44%,76.3%,51.3%,34.3%,38.3%,47.1%,28.5%,26.9%,54.6%,50.6%,59.5%,79.7%,77.4%,41.9%,28%,59%,18.4%
CC(=O)OC[C@@]12Oc3c(cccc3-c3ccc(O)c4c3O[C@]3(COC(C)=O)C(=C4O)C(=O)C[C@H](C)[C@@H]3OC(C)=O)C(O)=C1C(=O)C[C@H](C)[C@@H]2OC(C)=O,-20.4% (active),16.4%,7.7% (active),9.35% (active),9.84% (active),7.48% (active),0.254% (active),1.51% (active),14.3%,4.81% (active),-7.02% (active),-27.1% (active),15%,27.6%,5.47% (active),-1.41% (active),26.9%,11.6%,-13.6% (active),24.7%
COc1ccc(OC)c(NC(=O)CCCCCCNC(=O)C(O)(O)C(F)(F)F)c1,10.6%,56%,58.9%,30.3%,12.9%,15.3%,25.2%,38.3%,23.5%,20%,12.9%,20.9%,23.4%,26.3%,86.7%,6.28% (active),55.2%,40.5%,49.7%,32.8%
O=c1[nH][nH]c(-c2ccc(F)cc2)c1-c1nc2ccccc2s1,100%,90.1%,82%,87.3%,154%,95.1%,87.1%,67.9%,86.6%,95.8%,103%,97.4%,100%,95.9%,106%,88.6%,86.8%,108%,96.9%,86.8%
O=C(NNc1nc2cc(F)cc(F)c2n2cccc12)c1cccnn1,20.8%,9.18% (active),18.5%,15.4%,42.4%,10.3%,12.4%,4.83% (active),6.41% (active),7.32% (active),14.8%,11.8%,19%,46.3%,4.96% (active),-1.52% (active),13.5%,14%,32%,0.935% (active)
Oc1[nH]c2ccc(Cl)cc2c1N=Nc1nc(N=Nc2c(O)[nH]c3ccc(Cl)cc23)nc(N2CCCCC2)n1,86.7%,50.8%,42.5%,86.7%,121%,88.6%,88.1%,94.2%,9.81% (active),22.1%,24.5%,57%,25.9%,38.2%,42.2%,94.5%,22.9%,76.9%,36.2%,101%
COc1ccc(C(C)=C(c2ccc(OCCN(C)C)cc2)c2ccc(OCCN(C)C)cc2)cc1,-70.3% (active),13.5%,0.111% (active),-59.4% (active),-56.1% (active),-46% (active),-69.1% (active),-38.9% (active),-23.6% (active),-37.6% (active),-46.5% (active),-48.5% (active),-2.55% (active),-5.23% (active),-35.4% (active),-5.19% (active),-24.6% (active),-46.2% (active),-46.7% (active),0.85% (active)
